From PubChem BioAssay (NCI)
About 83,000 compounds went through this panel and 20% of them were active in at least one assay; those are over-represented in the sample as a whole.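 Growth was measured after 48 h exposure to one concentration of compound in 96-well plates. Values under 10 count as active.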 Active and inactive are the calls of the source.

Assays:
Assay in all cases: NCI-60 one-dose screen, 48 h (100 = growth as untreated, 0 = no growth, -100 = all killed)
Conditions in all cases: 10 µM unless noted
BT-549 breast = system: BT-549 breast
MDA-MB-435 melanoma = system: MDA-MB-435 melanoma
SW-620 colon = system: SW-620 colon
MCF7 breast = system: MCF7 breast
HCT-116 colon = system: HCT-116 colon
HCC-2998 colon = system: HCC-2998 colon
KM12 colon = system: KM12 colon

Measured: growth

O=C(Nc1nc2ccccc2s1)c1cc(-c2ccc(F)cc2)n2nc(-c3ccccc3)cc2n1
inactive: BT-549 breast 79% | MDA-MB-435 melanoma 86.5% | SW-620 colon 67.8% | MCF7 breast 69.3% | HCT-116 colon 45.8% | HCC-2998 colon 97.5% | KM12 colon 68.7%

C[N+]1(CCC[N+]2(C)C[C@@H]3[C@H](C2)[C@@H]2C=C[C@H]3C2)CCOCC1 (some centres not stated)
inactive: BT-549 breast 103% | MDA-MB-435 melanoma 113% | SW-620 colon 106% | MCF7 breast 107% | HCT-116 colon 105% | HCC-2998 colon 112% | KM12 colon 108%

O=Cc1c[nH]c2ccc(NC(=O)OCc3ccccc3)cc12
inactive: BT-549 breast 21.4% | MDA-MB-435 melanoma 115% | SW-620 colon 121% | MCF7 breast 100% | HCT-116 colon 98.9% | HCC-2998 colon 96.2% | KM12 colon 123%

COc1ccc(C(=O)C(C)Br)cc1OC (configuration not stated)
inactive: BT-549 breast 94.3% | MDA-MB-435 melanoma 87.4% | SW-620 colon 40.8% | MCF7 breast 84.4% | HCT-116 colon 52.2% | HCC-2998 colon 101% | KM12 colon 93.3%

CN(C)c1cccc2c(S(=O)(=O)N[C@H]3CC[C@H]4[C@@H]5CCc6cc(O)ccc6[C@H]5CC[C@]34C)cccc12
inactive: BT-549 breast 35.9% | SW-620 colon 24.8% | MCF7 breast 12.9% | HCT-116 colon 13.1% | HCC-2998 colon 60.6% | KM12 colon 18.5%
active: MDA-MB-435 melanoma -46.4%

Cc1nc(N)[nH]c(=O)c1C
inactive: BT-549 breast 45.1% | MDA-MB-435 melanoma 106% | SW-620 colon 125% | MCF7 breast 95% | HCT-116 colon 101% | HCC-2998 colon 81.1% | KM12 colon 122%

Fc1ccc(-c2nc(Nc3ccc(-c4nc5ccccc5[nH]4)cc3)nc(N3CCOCC3)n2)cc1
active: BT-549 breast -73.6% | MDA-MB-435 melanoma -86.1% | SW-620 colon -74.2% | MCF7 breast -73.8% | HCT-116 colon -85.5% | HCC-2998 colon -89.9% | KM12 colon -91.3%

COc1ccc2c(c1)C(=O)c1c-2c(OCCCN(C)C)nc2cc(Br)ccc12
inactive: BT-549 breast 89.7% | MDA-MB-435 melanoma 90.2% | SW-620 colon 35.7% | MCF7 breast 18.5% | HCT-116 colon 56.8% | HCC-2998 colon 69.6% | KM12 colon 69.7%

O=C1/C(=C/c2ccc([N+](=O)[O-])s2)Oc2ccc(Br)cc21
active: BT-549 breast -46.2% | MDA-MB-435 melanoma -69.5% | SW-620 colon -63.5% | MCF7 breast -25.2% | HCT-116 colon -71.5% | HCC-2998 colon -79.9% | KM12 colon -51.3%

COc1cc(/C=C2\COc3ccc(O)cc3C2=O)cc(OC)c1
inactive: BT-549 breast 66.1% | MDA-MB-435 melanoma 20.1% | HCC-2998 colon 109% | KM12 colon 17.4%
active: SW-620 colon 2.07% | MCF7 breast 8.22% | HCT-116 colon 0.249%

COc1ccc(/C=C/C(=O)Nc2cccnc2Nc2ccc(F)cc2)cc1
inactive: BT-549 breast 89.3% | MDA-MB-435 melanoma 94.4% | SW-620 colon 106% | MCF7 breast 88.3% | HCT-116 colon 91.3% | HCC-2998 colon 106% | KM12 colon 107%

C/C(=N/N=C(N)N)c1ccc(Cl)cc1
inactive: MDA-MB-435 melanoma 71.7% | SW-620 colon 112% | MCF7 breast 83.9% | HCT-116 colon 85.7% | HCC-2998 colon 57.8% | KM12 colon 93.2%
active: BT-549 breast -0.709%

COc1ccc2[nH]cc(/C=C3/C(=O)Nc4ccc(F)cc43)c2c1
inactive: BT-549 breast 134% | MDA-MB-435 melanoma 93.8% | SW-620 colon 101% | MCF7 breast 56.3% | HCT-116 colon 86% | HCC-2998 colon 93% | KM12 colon 27%

CCCCCCCCCCSc1ncnc2nc[nH]c12
inactive: BT-549 breast 75.8% | MDA-MB-435 melanoma 76.6% | SW-620 colon 86.5% | MCF7 breast 75.9% | HCT-116 colon 48.8% | HCC-2998 colon 78.1% | KM12 colon 85.1%

ClC1C2CC(c3ccccc32)C1Cl (configuration not stated)
inactive: BT-549 breast 102% | MDA-MB-435 melanoma 120% | SW-620 colon 110% | MCF7 breast 103% | HCT-116 colon 105% | HCC-2998 colon 110% | KM12 colon 116%

COc1ccc(-c2c3c(nn2-c2ccc(N)cc2)CCc2cnoc2-3)cc1OC
inactive: BT-549 breast 81.4% | MDA-MB-435 melanoma 94.8% | SW-620 colon 97.6% | MCF7 breast 94.1% | HCT-116 colon 84.4% | HCC-2998 colon 98.4% | KM12 colon 82.1%

CCCCn1c(Cc2ccc(Cl)cc2)nc2cc(OC)c(OC)cc2c1=O
inactive: BT-549 breast 38% | MDA-MB-435 melanoma 74.1% | SW-620 colon 95.6% | MCF7 breast 86.5% | HCT-116 colon 52.5% | HCC-2998 colon 75.8% | KM12 colon 76.1%

CSc1nc2c(c(=O)n1C)C(c1ccccc1)C1=C(N2)/C(=C/c2ccccc2)CCC1 (configuration not stated)
inactive: BT-549 breast 37.9% | SW-620 colon 47.1% | MCF7 breast 56.7% | HCT-116 colon 39.5% | HCC-2998 colon 71.4% | KM12 colon 71.4%
active: MDA-MB-435 melanoma 4.1%

CC1SC(c2c(Cl)cccc2Cl)N(NC(=O)c2[nH]c3ccc(F)cc3c2-c2ccccc2)C1=O (configuration not stated)
active: HCT-116 colon -43.8%
inactive: BT-549 breast 75.7% | MDA-MB-435 melanoma 61.9% | SW-620 colon 17% | MCF7 breast 42.3% | HCC-2998 colon 11.2% | KM12 colon 46.4%

COc1ccc(COC(C)=O)cc1
inactive: BT-549 breast 99.7% | MDA-MB-435 melanoma 111% | SW-620 colon 98.8% | MCF7 breast 102% | HCT-116 colon 107% | HCC-2998 colon 114% | KM12 colon 104%

Cc1ccc2c(c1)C(=O)/C(=C/c1ncc([N+](=O)[O-])n1C)O2
active: BT-549 breast -25.9% | MDA-MB-435 melanoma -80.6% | SW-620 colon -32.5% | MCF7 breast -1.55% | HCT-116 colon 7.67% | HCC-2998 colon -44% | KM12 colon -48.4%

CC(C)[O-].CC(C)[O-].CN(CCN(C)Cc1cc(F)cc(F)c1[O-])Cc1cc(F)cc(F)c1[O-].[Ti+4]
inactive: HCC-2998 colon 57%
active: BT-549 breast -1.16% | MDA-MB-435 melanoma -24.5% | SW-620 colon 0.502% | MCF7 breast -42.2% | HCT-116 colon -0.794% | KM12 colon -30.7%

O=C(/C=C/c1ccccc1)CC(c1ccccc1)N1CCOCC1 (configuration not stated)
active: BT-549 breast -79.4% | SW-620 colon -16.7% | HCT-116 colon -97% | KM12 colon -81%
inactive: MDA-MB-435 melanoma 11.8% | MCF7 breast 11.1% | HCC-2998 colon 20.8%

COc1cc(C2C=C(c3ccc(C)cc3)Nc3nc(SC)[nH]c(=O)c32)ccc1Oc1ccnc2cc(Cl)ccc12 (configuration not stated)
inactive: BT-549 breast 87.9% | MDA-MB-435 melanoma 55.3% | SW-620 colon 93.3% | MCF7 breast 56.9% | HCT-116 colon 64.5% | HCC-2998 colon 95.9% | KM12 colon 60.5%

S=C(Nc1ccc(C2=NCCN2)cc1)Nc1ccc(C2=NCCN2)cc1
inactive: BT-549 breast 87.9% | MDA-MB-435 melanoma 102% | SW-620 colon 107% | MCF7 breast 103% | HCT-116 colon 107% | HCC-2998 colon 104% | KM12 colon 101%

OC(CCC(O)(c1ccccc1)c1ccccc1)(c1ccccc1)c1ccccc1
inactive: BT-549 breast 121% | MDA-MB-435 melanoma 69.9% | SW-620 colon 69.6% | MCF7 breast 87.3% | HCT-116 colon 80.5% | HCC-2998 colon 83.4% | KM12 colon 75%

CCOC(=O)c1c(C)nc(C)c(C(=O)OCC)c1-c1cccnc1
inactive: BT-549 breast 106% | MDA-MB-435 melanoma 111% | SW-620 colon 112% | MCF7 breast 109% | HCT-116 colon 90% | HCC-2998 colon 104% | KM12 colon 110%

O=C1Cc2cc(CCN3CCN(CCOCCO)CC3)c(Cl)cc2N1Cc1ccc(-c2ccccc2-c2nn[nH]n2)cc1
inactive: BT-549 breast 87.3% | MDA-MB-435 melanoma 92.8% | SW-620 colon 95.9% | MCF7 breast 87.1% | HCT-116 colon 87.8% | HCC-2998 colon 88.5% | KM12 colon 85.2%

O=c1ccn(C2OC(CO)C(O)C2F)c(=O)[nH]1 (configuration not stated)
inactive: BT-549 breast 115% | MDA-MB-435 melanoma 107% | SW-620 colon 102% | MCF7 breast 104% | HCT-116 colon 108% | HCC-2998 colon 97.8% | KM12 colon 111%

NC(=O)N/N=C/c1ccc(Br)o1
inactive: BT-549 breast 104% | MDA-MB-435 melanoma 113% | SW-620 colon 114% | MCF7 breast 95.4% | HCT-116 colon 105% | HCC-2998 colon 96.5% | KM12 colon 108%

CCC(C)CC(C)C(=O)c1c(O)ccn(O)c1=O (configuration not stated)
inactive: BT-549 breast 35.6% | MDA-MB-435 melanoma 46.8% | SW-620 colon 25% | MCF7 breast 18.9% | HCT-116 colon 22.7% | HCC-2998 colon 89.7% | KM12 colon 34.2%

O=C(Cc1ccccn1)C(F)(F)C(F)(F)C(F)(F)F
inactive: BT-549 breast 127% | MDA-MB-435 melanoma 113% | SW-620 colon 109% | MCF7 breast 97.3% | HCT-116 colon 104% | HCC-2998 colon 100% | KM12 colon 135%

COc1cc(/C=C/c2nnc(-c3cc(-c4ccccc4)n[nH]3)o2)cc(OC)c1OC
inactive: BT-549 breast 112% | MDA-MB-435 melanoma 102% | SW-620 colon 115% | MCF7 breast 92% | HCT-116 colon 119% | HCC-2998 colon 98.3% | KM12 colon 103%

COc1ccc(C2CC(c3ccc(OC)c(OC)c3)=NN2C(=O)c2cc(OC)c(OC)c(OC)c2)c(OC)c1 (configuration not stated)
inactive: BT-549 breast 63.2% | SW-620 colon 62.2% | MCF7 breast 35.1% | HCT-116 colon 68.7% | HCC-2998 colon 96.5% | KM12 colon 61.5%
active: MDA-MB-435 melanoma 3.86%

C/C(=C\CCc1ccsc1)CC/C=C(\C)CCCN1CCC(CO)CC1
inactive: BT-549 breast 36.2% | MDA-MB-435 melanoma 13% | MCF7 breast 16%
active: SW-620 colon -29.8% | HCT-116 colon -2.6% | HCC-2998 colon -14.9% | KM12 colon 5.04%

OCCOc1c(Cl)cc(Cl)cc1Cl
inactive: BT-549 breast 109% | MDA-MB-435 melanoma 103% | SW-620 colon 98.7% | MCF7 breast 89% | HCT-116 colon 109% | HCC-2998 colon 110% | KM12 colon 115%
